Laboratory results from PubChem BioAssay AID2315 (National Center for Advancing Translational Sciences (NCATS), 2010).
Among all 290,000 compounds or so, about 27,000 (9.3%) were called active. What follows is part of a selection rich in actives, with near analogues and random picks from the rest. Values without a mark were called inactive. Cut-off read from the data, not from the text of the source: active = inhibition mostly above about 28% (no sharp cut-off); inactive = mostly below about 43%.

Test: A qHTS for Small Molecule Inhibitors of Shiga Toxin; note: 0% is about no effect
Conditions: Vero cells, Shiga toxin protein synthesis inhibition reporter; at 38.7 µM, active compounds read high

SMILES	inhibition
COc1ccc(CCCc2nnc(SCc3nc4ccccc4c(=O)[nH]3)n2C)cc1	-10.2%
COc1ccc(-n2nc(C(=O)NCC(=O)N3CCN(c4ccccc4OC)CC3)c3ccccc3c2=O)c(OC)c1	73.3% (active)
COc1ccc(C(C(O)C(=O)c2c[nH]c3ccccc23)N2CCN(c3ccccc3)CC2)cc1 (stereo not given)	-5.67%
CCOc1ccc(N(CC(=O)Nc2cccc(OC)c2)S(C)(=O)=O)cc1	28.6%
COc1ccc(/C=N/NC(=O)c2ccc(Cl)cc2)cc1COC(C)=O	-2.77%
CCN1/C(=C/c2ccc3ccc(C)cc3[n+]2CC)Sc2ccccc21	5.47%
COc1ccc(N(CC(=O)Nc2ccc(F)c(F)c2)S(=O)(=O)c2c(C)[nH]c(=O)[nH]c2=O)cc1	-5.76%
Cc1nc2nc[nH]n2c(=O)c1C/C=C/c1ccccc1	-3.93%
CCOC(=O)CCCN1CC(O)=C(c2nc3ccccc3s2)C1=N	21.6%
COc1cccc(NC(=O)c2nn(C34CC5CC(CC(C5)C3)C4)cc2[N+](=O)[O-])c1	28.3%
CCOc1ccc(/C=C2\SC(=S)N(NC(=O)c3ccncc3)C2=O)cc1OC	-10.1%
Cc1ccc(C(C)C)c(OCCSc2nc3ccccc3n2CC(=O)O)c1	-6.58%
CCc1cc2c(=O)n(-c3ccccc3)c(SCC(=O)O)nc2s1	-7.15%
O=C(CSc1nnc2ccccn12)c1ccccc1	74.7% (active)
O=C(CN1CCN(CC(=O)Nc2ccc3c(c2)OCO3)CC1)Nc1ccc(F)cc1	-14.4%
Nc1nnnn1/N=C/c1cccc(Br)c1	18.9%
COC(=O)CN1C(=O)[C@H]2[C@@H](/C=C/c3ccccc3)N3C(=O)CN(CC4CC4)C(=O)[C@@]3(Cc3ccccc3)[C@H]2C1=O	-11.8%
O=C(NC1CCCCC1)c1cc(C2CC2)on1	108% (active)
Cc1ccc(-n2ncc3c(Nc4cccc(C(=O)O)c4)ncnc32)cc1	76.6% (active)
CC(=O)NC(CC(=O)Nc1nccs1)c1ccccc1 (stereo not given)	14.1%
COc1ccc(NC(=O)c2cccc(Cl)c2)c[n+]1[O-]	-4.4%
O=C(CSc1nc2ccccc2o1)N1c2ccccc2Sc2ccc(Cl)cc21	-8.96%
Cc1cc(O)c(C2(O)C(=O)Nc3ccccc32)cc1C (stereo not given)	-0.279%
O=C(/C(=C/c1cccc(Cl)c1)c1nc2ccccc2[nH]1)c1ccccc1	37.9%
NS(=O)(=O)c1ccc(NC(=S)N2CCCC2)cc1	-27.4%

SMILES	inhibition
O=C(CNC(=O)c1ccco1)OCC(=O)c1ccccc1	46.8%
Cc1nn(C(C)C(=O)NCCC2=CCCCC2)c(=O)c2nn(-c3ccccc3)c(C)c12 (stereo not given)	18.5%
Cc1ccccc1-c1nc(C#N)c(NCc2ccco2)o1	71.9%
COC(=O)c1ccc(NC(=O)c2cc(Cl)ccc2OC)cc1	1.91%
O=C(Nc1c2c(nn1-c1ccccc1)CS(=O)(=O)C2)C1CCCC1	-3.43%
COc1ccccc1-c1noc(CSc2nc(C)cc(=O)[nH]2)n1	-3.44%
CC(=O)N1CCC(C(=O)OCc2ccc(Cl)cc2)(c2ccccc2)CC1	-6.33%
CC(=O)Nc1cccc(/C(C)=N/NC(=O)c2ccccc2Cl)c1	22%
CCOC(=O)[C@H]1[C@H]2COc3cc(OC)ccc3[C@@H]2N2C(=O)N(c3ccc(Br)cc3)C(=O)[C@@]12C	-9.26%
CCOc1ccc(C2/C(=C(/O)c3ccc4c(c3)CC(C)O4)C(=O)C(=O)N2CCCn2ccnc2)cc1 (stereo not given)	14.2%
COc1ccccc1CCNC(=O)c1c(C)nn(CC(C)C)c1Cl	62.8% (active)
Cc1nc(/N=C(\N)NC(=O)NC2CCCCC2)nc2ccccc12	30.3% (active)
N/C(=N\OC(=O)c1cc(-c2ccccc2)nc2ccccc12)c1ccncc1	15.3%
CCOc1ccc(C(=O)COC(=O)c2ccc(-n3cnnn3)cc2)cc1	-9.12%
CO/N=C(\N)c1ccc([N+](=O)[O-])cc1	-2.22%
COc1ccc(OC)c(CNC(=O)c2cc(=O)[nH]c3ccc(S(=O)(=O)N4CCCC4)cc23)c1	-3.87%
CCn1c(=O)n(CC)c2cc(N3CCCC3)c(NC(=O)c3ccccc3Br)cc21	-6.78%
O=C(NC(=O)c1ccccc1)Nc1ccccc1O	105% (active)
Nc1[nH][nH]c(=O)c1N=Nc1ccc2c(c1)OCO2	74.5% (active)
Cc1ccc(SCC(=O)Nc2ccc3c(c2)OCCO3)cc1	77.1% (active)
CCN(CC)CCCNC(=O)c1cc2c(=O)[nH]c3ccc(C)cc3c2s1	-4.39%
CS(=O)(=O)c1ccc2nc(NC(=O)c3ccc(N4CCCC4=O)cc3)sc2c1	8.48%
O=C(/C=C/c1ccc([N+](=O)[O-])cc1)NCCSCc1ccco1	-2.44%
CC(=O)Oc1cccc(N2C(=O)C3CC=C(Cl)CC3C2=O)c1 (stereo not given)	-2.36%
NC(=O)N/N=C\c1cccs1	17.5%

SMILES	inhibition
C=CCc1cc(S(=O)(=O)c2ccc(O)c(CC=C)c2)ccc1O	-18%
O=C(NCCCN1CCCCC1)C1CCCN(c2ncnc3c2nc2n3CCCCC2)C1 (stereo not given)	4.24%
Cc1ccc(NC(=O)C2CC2c2ccccc2)cc1 (stereo not given)	32% (active)
O=C(Nn1cnnc1)c1cc(Cl)ccc1Cl	7.38%
Cc1ccc(-c2cn3cc([N+](=O)[O-])ccc3n2)cc1	190% (active)
Cc1ccccc1OC/C(O)=C(\C#N)c1nc2ccccc2[nH]1	-10.2%
Cc1nonc1NC(=O)c1ccccc1Br	30.3%
O=C(Nc1ccc(S(=O)(=O)NCC2CCCO2)cc1)c1ccc(F)cc1 (stereo not given)	-1.55%
COc1ccc(CNC(=O)CCN2C(=O)c3ccccc3C2=O)cc1	4.69%
COC(=O)c1c(NC(=O)c2ccccc2F)sc2c1C(C(=O)OC)CC2 (stereo not given)	-16.3%
COc1ccc(/C=C(\C#N)c2c[nH]c3ccccc23)cc1	68% (active)
COc1ccc(O[C@H]2C=C[C@@H](c3ccccc3)O[C@@H]2CO/N=C/C[C@@H]2C=C[C@H](OC(C)=O)[C@@H](COC(C)=O)O2)cc1	16.1%
O=C(/C=C/c1cccc([N+](=O)[O-])c1)N1CCN(Cc2ccccc2)CC1	12.7%
Cc1ccc(-c2nc3ccccc3[nH]2)cc1NC(=O)c1sc2ccccc2c1Cl	-6.19%
COc1ccccc1-c1nnc(NC(=O)c2ccc3ncsc3c2)o1	92.1% (active)
O=C(Nc1cccc(OC(=O)N2CCCCC2)c1)N1CCOCC1	-5.26%
O=C(CSC1=Nc2ccccc2C2=NC(CC(=O)NCc3ccco3)C(=O)N12)NCc1ccco1 (stereo not given)	-3.74%
CC(C)C[C@@H](COc1ccccc1)N1CCN(CC(C)C)CCC1=O	6.99%
CCc1ccc(NC(=O)COC(=O)c2cccs2)cc1	51.4% (active)
O=Cc1cn(-c2ccccc2)nc1-c1ccccn1	16.4%
O=C(Nc1ccc(F)cc1)c1cccnc1N1CCOCC1	28.6%
Cc1cccc(C(=O)NNC(=O)c2cccc([N+](=O)[O-])c2)c1	3.18%
CCSc1nsc(NC(=O)Nc2ccccc2OC)n1	27.4% (active)
O=C(Nc1cccc2ccccc12)N1CCC2(CC1)OCCO2	54.5% (active)
Fc1ccc(/C=N/n2c(COc3ccccc3)n[nH]c2=S)cc1	-5.88%

SMILES	inhibition
COc1ccc(C)cc1NC(=O)CNCc1cccs1	-6.47%
COc1ccccc1OCCn1c(SCC(N)=O)nc2ccccc21	-12.1%
CN(C(=O)CC1C(=O)NCCN1Cc1ccc(F)cc1Cl)C1CCCCC1 (stereo not given)	-14.2%
CN(c1ccccc1)S(=O)(=O)c1ccc2[nH]c(=O)[nH]c2c1	21.5%
O=S(=O)(c1cc(Cl)ccc1Cl)N1CCN(Cc2ccco2)CC1	-10.2%
CCc1ccc(-c2cc(C(=O)NCc3ccco3)c3ccccc3n2)s1	41.4%
COc1ccc2nc(NC(=O)c3ccc(Br)s3)sc2c1	51.2% (active)
CN1/C(=C\C(=O)c2cccnc2Cl)C(C)(C)c2ccccc21	-10.8% (active)
O=C(O)c1ccccc1-c1ccccc1C(=O)NCCc1ccccc1	23.5%
Cn1c(CSCC(=O)Nc2ccccc2)nnc1SCc1ccccc1	18.4%
O=C(NCCc1ccccc1)Oc1ccc(Cl)cc1	62.7% (active)
CC(=O)N(Cc1cc(=O)[nH]c2ccccc12)c1ccc(C)cc1C	-8.12%
Cc1cc(C)n(S(=O)(=O)c2cccc([N+](=O)[O-])c2)n1	-4.69%
Cc1ccc(-c2nc3ccccc3[nH]2)cc1N	106% (active)
COc1ccc(C(=O)CC(=O)c2ccc(C)cc2)c(O)c1	5.12%
O=C(/C=C/c1ccc(Cl)cc1)Nc1ccc(Br)cn1	34.5%
O=C(CN1CCN(Cc2ccccc2)CC1)Nc1ccc(F)c(F)c1	14.5%
O=C(CSCc1c(F)cccc1Cl)NCC1CCCO1 (stereo not given)	-5.03%
Cc1nnc(C)n1/N=C/c1ccc(C(C)C)cc1	-9.61%
CCOc1ccc(OCC)c(-c2c(=O)n(OCc3ccc(Cl)cc3)c3ccccc3[n+]2[O-])c1	10.2%
COC(=O)c1cc(S(=O)(=O)Nc2ccc(C)c(F)c2)c[nH]1	9.13%
Cc1cc(C)cc(N(CC(=O)NC2CCCC2)C(=O)CCC(=O)Nc2nccs2)c1	20.2%
Cc1ccc2nc(COc3ccc(N(C)S(=O)(=O)c4ccccc4)cc3)cc(=O)n2c1	13.5%
OC(COc1ccc2ccccc2c1)CN1CCOCC1 (stereo not given)	26.8% (active)
CCCOC(=O)C1=C(C)NC2=C(C(=O)C(C(=O)OC)C(C)C2)C1c1ccc(N(C)C)cc1 (stereo not given)	16.2%
